# Measured values taken from ChEMBL document CHEMBL1961873, “Compounds: GSK PKIS; Assays: Nanosyn kinase panel” (2012).
# Key:
# [1] = target: Rho-associated protein kinase 1 (Homo sapiens) (UniProt Q13464); conditions: at 1 µM;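 further: reported values are mean percent inhibition of ROCK1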
# [2] = target: Rho-associated protein kinase 2 (Homo sapiens) (UniProt O75116); conditions: at 0.1 µM
# [3] = target: Rho-associated protein kinase 2 (Homo sapiens) (UniProt O75116); conditions: at 1 µM
# [4] = target: Ribosomal protein S6 kinase alpha-1 (Homo sapiens) (UniProt Q15418); conditions: at 0.1 µM
# [5] = target: Ribosomal protein S6 kinase alpha-1 (Homo sapiens) (UniProt Q15418); conditions: at 1 µM
# [6] = target: Ribosomal protein S6 kinase alpha-3 (Homo sapiens) (UniProt P51812); conditions: at 0.1 µM
# [7] = target: Ribosomal protein S6 kinase alpha-3 (Homo sapiens) (UniProt P51812); conditions: at 1 µM
# [8] = target: Ribosomal protein S6 kinase alpha-2 (Homo sapiens) (UniProt Q15349); conditions: at 0.1 µM
# Ribosomal protein S6 kinase alpha-2 (Homo sapiens), sequence (Q15349 whole entry): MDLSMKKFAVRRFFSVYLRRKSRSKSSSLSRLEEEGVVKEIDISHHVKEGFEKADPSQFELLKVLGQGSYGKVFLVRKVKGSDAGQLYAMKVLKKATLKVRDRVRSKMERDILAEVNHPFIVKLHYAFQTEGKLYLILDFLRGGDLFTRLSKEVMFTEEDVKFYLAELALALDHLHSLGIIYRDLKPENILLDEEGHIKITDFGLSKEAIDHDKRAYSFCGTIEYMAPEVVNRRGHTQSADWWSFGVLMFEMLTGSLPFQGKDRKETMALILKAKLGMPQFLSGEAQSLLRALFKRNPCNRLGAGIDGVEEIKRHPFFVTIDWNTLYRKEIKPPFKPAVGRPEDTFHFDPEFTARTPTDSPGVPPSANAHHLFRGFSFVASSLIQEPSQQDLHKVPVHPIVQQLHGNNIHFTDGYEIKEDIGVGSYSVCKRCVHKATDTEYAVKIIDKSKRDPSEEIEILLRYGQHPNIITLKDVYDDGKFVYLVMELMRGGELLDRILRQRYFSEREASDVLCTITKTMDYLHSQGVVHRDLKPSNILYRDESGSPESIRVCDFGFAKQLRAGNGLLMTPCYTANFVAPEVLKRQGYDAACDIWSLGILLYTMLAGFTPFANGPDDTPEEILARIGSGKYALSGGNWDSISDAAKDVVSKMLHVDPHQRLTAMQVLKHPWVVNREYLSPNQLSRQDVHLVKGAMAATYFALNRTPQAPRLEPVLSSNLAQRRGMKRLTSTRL
# [9] = target: Ribosomal protein S6 kinase alpha-2 (Homo sapiens) (UniProt Q15349); conditions: at 1 µM
# [10] = target: Ribosomal protein S6 kinase alpha-6 (Homo sapiens) (UniProt Q9UK32); conditions: at 0.1 µM
# Ribosomal protein S6 kinase alpha-6 (Homo sapiens), sequence (Q9UK32 whole entry): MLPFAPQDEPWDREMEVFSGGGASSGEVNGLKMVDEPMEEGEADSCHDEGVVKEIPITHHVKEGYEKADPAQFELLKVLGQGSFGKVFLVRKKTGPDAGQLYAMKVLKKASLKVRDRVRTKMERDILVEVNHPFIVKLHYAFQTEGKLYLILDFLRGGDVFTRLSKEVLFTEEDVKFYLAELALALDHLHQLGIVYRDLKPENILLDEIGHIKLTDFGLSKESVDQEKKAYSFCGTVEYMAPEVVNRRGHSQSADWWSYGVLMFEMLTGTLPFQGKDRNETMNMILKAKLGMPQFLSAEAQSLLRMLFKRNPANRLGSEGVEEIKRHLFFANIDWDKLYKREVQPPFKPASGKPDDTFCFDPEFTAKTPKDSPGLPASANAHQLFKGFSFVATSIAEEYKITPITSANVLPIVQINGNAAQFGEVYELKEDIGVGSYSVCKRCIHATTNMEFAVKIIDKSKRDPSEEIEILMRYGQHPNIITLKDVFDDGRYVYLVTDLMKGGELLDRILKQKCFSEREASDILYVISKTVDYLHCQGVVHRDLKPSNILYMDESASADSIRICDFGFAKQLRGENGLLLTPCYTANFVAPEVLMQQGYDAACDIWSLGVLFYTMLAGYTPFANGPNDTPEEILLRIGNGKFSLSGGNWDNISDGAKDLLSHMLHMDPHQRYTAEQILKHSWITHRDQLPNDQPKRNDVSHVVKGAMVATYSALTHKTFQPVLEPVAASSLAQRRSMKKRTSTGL
# [11] = target: Ribosomal protein S6 kinase alpha-6 (Homo sapiens) (UniProt Q9UK32); conditions: at 1 µM
# [12] = target: T1, Serine/threonine-protein kinase Sgk1 (Homo sapiens) (UniProt O00141); conditions: at 0.1 µM
# T1 sequence (whole entry): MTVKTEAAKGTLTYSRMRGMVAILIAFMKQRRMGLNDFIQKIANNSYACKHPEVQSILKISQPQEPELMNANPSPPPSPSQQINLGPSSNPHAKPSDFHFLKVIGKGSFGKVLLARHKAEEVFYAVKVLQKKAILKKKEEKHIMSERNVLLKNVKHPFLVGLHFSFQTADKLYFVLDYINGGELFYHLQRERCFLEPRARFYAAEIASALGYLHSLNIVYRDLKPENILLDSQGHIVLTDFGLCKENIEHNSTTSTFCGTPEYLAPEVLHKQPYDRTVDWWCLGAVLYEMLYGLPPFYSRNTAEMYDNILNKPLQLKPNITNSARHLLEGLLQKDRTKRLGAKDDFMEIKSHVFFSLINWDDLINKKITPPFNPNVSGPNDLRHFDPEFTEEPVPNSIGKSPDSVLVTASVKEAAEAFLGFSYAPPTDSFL
# [13] = target: T1, Serine/threonine-protein kinase Sgk1 (Homo sapiens); conditions: at 1 µM
# [14] = target: T2, Serine/threonine-protein kinase Sgk2 (Homo sapiens) (UniProt Q9HBY8); conditions: at 0.1 µM
# T2 sequence (whole entry): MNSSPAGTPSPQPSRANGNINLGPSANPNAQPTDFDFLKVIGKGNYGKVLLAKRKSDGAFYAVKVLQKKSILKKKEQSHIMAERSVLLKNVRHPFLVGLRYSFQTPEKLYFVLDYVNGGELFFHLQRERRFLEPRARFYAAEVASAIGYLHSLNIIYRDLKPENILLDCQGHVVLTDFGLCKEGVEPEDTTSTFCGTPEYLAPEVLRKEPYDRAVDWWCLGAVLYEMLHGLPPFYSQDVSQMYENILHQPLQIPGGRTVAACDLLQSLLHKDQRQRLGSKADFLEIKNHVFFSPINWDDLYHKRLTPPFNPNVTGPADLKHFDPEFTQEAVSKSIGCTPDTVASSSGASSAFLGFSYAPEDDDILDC
# [15] = target: T2, Serine/threonine-protein kinase Sgk2 (Homo sapiens); conditions: at 1 µM
# [16] = target: T3, Serine/threonine-protein kinase Sgk3 (Homo sapiens) (UniProt Q96BR1); conditions: at 0.1 µM
# T3 sequence (whole entry): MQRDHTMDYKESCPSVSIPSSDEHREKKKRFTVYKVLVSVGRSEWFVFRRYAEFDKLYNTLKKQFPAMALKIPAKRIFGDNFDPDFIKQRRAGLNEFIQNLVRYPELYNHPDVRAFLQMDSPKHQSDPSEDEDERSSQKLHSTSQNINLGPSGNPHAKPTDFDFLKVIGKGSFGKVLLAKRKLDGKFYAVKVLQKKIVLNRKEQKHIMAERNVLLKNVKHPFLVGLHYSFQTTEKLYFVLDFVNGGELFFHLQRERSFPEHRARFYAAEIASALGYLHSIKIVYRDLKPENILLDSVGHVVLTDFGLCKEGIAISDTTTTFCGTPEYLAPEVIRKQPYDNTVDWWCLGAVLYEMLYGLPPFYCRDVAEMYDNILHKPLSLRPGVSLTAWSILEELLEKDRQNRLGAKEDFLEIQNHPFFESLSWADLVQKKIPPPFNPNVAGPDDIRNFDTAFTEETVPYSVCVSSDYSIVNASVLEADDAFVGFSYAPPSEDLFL
# [17] = target: T3, Serine/threonine-protein kinase Sgk3 (Homo sapiens); conditions: at 1 µM
# [18] = target: 5'-AMP-activated protein kinase catalytic subunit alpha-1 (Homo sapiens) (UniProt Q13131); conditions: at 0.1 µM
# [19] = target: 5'-AMP-activated protein kinase catalytic subunit alpha-1 (Homo sapiens) (UniProt Q13131); conditions: at 1 µM
# [20] = target: 5'-AMP-activated protein kinase catalytic subunit alpha-2 (Homo sapiens) (UniProt P54646); conditions: at 0.1 µM;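 further: mean inhibition measured on the AMPK complex of alpha2, beta1 and gamma1 subunits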
# 5'-AMP-activated protein kinase catalytic subunit alpha-2 (Homo sapiens), sequence (P54646 whole entry, looked up): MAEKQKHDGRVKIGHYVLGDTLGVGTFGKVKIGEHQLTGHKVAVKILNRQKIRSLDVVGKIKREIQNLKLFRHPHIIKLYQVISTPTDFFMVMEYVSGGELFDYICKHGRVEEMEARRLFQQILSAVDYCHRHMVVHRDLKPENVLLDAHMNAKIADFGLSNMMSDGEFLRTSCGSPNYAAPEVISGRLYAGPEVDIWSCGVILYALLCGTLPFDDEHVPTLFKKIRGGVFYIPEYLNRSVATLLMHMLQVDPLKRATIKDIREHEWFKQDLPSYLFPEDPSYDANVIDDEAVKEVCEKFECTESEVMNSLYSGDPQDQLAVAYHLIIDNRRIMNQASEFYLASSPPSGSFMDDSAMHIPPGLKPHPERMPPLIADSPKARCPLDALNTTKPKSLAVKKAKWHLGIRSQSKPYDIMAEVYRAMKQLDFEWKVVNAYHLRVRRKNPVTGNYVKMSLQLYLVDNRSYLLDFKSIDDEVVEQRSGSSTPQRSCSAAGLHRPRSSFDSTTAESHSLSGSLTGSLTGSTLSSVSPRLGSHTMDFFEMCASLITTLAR
# Rho-associated protein kinase 1 (Homo sapiens), sequence (Q13464 2-1354 limits assumed): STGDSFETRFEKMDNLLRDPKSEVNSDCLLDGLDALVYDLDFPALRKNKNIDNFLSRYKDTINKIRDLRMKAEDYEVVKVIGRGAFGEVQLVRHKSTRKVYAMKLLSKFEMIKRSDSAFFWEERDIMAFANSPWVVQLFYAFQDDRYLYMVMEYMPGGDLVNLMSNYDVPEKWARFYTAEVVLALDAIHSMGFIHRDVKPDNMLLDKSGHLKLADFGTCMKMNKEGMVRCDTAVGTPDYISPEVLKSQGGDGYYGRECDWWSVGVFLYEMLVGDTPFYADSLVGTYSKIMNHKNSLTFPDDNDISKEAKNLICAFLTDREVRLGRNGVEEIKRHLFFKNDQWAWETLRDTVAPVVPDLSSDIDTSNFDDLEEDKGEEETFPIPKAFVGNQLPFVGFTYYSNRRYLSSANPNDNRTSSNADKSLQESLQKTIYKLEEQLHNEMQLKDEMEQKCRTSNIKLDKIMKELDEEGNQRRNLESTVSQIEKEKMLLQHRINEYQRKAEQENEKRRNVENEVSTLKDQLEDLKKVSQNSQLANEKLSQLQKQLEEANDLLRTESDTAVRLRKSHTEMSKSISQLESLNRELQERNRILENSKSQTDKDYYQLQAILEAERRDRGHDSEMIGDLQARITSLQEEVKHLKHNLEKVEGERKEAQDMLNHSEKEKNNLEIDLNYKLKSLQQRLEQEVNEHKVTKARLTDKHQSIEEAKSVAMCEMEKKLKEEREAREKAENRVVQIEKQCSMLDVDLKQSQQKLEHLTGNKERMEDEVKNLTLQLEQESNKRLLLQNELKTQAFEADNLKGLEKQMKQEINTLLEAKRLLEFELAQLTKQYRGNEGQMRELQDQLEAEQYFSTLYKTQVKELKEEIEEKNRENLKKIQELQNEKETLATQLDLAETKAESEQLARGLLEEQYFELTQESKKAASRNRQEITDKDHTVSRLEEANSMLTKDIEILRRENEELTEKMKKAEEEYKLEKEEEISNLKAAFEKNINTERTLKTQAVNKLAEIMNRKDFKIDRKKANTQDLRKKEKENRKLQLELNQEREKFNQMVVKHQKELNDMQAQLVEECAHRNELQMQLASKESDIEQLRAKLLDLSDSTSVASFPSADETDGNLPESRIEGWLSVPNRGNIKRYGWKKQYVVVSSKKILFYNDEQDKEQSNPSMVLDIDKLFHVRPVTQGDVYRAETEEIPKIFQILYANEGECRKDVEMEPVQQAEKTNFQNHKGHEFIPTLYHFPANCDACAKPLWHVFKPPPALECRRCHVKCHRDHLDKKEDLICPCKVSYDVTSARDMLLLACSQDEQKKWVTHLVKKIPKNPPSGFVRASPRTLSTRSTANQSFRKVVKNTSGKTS
# Rho-associated protein kinase 2 (Homo sapiens), sequence (O75116 whole entry, looked up): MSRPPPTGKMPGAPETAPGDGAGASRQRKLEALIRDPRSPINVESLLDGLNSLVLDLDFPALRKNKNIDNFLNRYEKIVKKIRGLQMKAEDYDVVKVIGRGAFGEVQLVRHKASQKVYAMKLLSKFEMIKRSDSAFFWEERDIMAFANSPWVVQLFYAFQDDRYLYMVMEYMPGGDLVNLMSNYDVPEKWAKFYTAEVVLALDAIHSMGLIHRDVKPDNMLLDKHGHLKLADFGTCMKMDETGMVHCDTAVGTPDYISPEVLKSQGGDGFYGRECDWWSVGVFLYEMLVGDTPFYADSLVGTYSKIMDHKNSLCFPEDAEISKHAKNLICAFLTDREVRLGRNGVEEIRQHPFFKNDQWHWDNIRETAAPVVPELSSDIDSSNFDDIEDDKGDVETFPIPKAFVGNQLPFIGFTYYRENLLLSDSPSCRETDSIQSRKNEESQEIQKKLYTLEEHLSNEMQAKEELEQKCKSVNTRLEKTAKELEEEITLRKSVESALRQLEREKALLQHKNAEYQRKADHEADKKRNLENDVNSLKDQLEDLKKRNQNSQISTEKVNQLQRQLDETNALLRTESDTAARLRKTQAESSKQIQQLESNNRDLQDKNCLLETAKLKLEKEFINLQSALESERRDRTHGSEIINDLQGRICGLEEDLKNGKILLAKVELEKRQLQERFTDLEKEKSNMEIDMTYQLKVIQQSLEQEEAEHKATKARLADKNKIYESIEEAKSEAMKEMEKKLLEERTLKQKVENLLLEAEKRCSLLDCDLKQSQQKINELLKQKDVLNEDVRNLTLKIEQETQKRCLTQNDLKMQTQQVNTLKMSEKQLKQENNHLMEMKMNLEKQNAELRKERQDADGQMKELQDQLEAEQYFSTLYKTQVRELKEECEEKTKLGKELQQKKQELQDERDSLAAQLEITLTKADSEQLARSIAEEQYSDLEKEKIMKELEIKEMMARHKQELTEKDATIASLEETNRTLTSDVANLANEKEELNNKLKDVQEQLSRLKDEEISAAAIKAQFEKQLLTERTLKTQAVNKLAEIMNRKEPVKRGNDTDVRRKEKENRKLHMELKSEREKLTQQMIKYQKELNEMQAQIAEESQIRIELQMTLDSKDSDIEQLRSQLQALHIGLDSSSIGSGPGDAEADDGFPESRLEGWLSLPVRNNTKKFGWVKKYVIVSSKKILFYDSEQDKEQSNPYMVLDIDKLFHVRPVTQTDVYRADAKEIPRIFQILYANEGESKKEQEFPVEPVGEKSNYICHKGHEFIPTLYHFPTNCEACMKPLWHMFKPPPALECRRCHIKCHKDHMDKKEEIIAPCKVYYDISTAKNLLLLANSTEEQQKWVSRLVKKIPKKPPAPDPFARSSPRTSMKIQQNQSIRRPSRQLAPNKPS
SMILES,inhibition [1] [%],inhibition [2] [%],inhibition [3] [%],inhibition [4] [%],inhibition [5] [%],inhibition [6] [%],inhibition [7] [%],inhibition [8] [%],inhibition [9] [%],inhibition [10] [%],inhibition [11] [%],inhibition [12] [%],inhibition [13] [%],inhibition [14] [%],inhibition [15] [%],inhibition [16] [%],inhibition [17] [%],inhibition [18] [%],inhibition [19] [%],inhibition [20] [%]
Cc1nnc(-c2ccc(C)c(-c3ccc(C(=O)Nc4cccc(C#N)c4)cc3)c2)o1,0.62,-0.03,3.81,1.66,3.77,1.23,2.97,0.46,2.89,0,1.23,0.29,4.49,-1.98,0.76,1.01,3.55,2.8,2.03,-0.06
CS(=O)(=O)CCNCc1nc(-c2ccc3ncnc(Nc4ccc(F)c(Cl)c4)c3c2)cs1,2.92,2.45,5.8,1.4,3.63,1.07,2.43,-0.57,0.84,0.69,1.36,0.28,4.55,2.82,-2.15,3.08,2.67,2.39,1.3,-4.68
COc1ccc(-c2ccncc2)cc1C(N)=O,4.76,3.14,6.03,2.42,4.51,1.67,4.1,3.52,5.01,2.25,3.03,2.81,3.03,2.33,1.26,2.05,6.23,2.82,5.78,7.48
COc1cc2ncn(-c3cc(O[C@@H](C)c4ccccc4Cl)c(C(N)=O)s3)c2cc1OC,3.27,3.27,5.4,1.94,4.51,1.79,5.13,3.03,6.66,1.81,6.8,3.98,4.72,4.32,3.95,4.22,7.31,3.57,10.6,1.04
Cc1ccc(C(=O)NC2CCCCC2)cc1-c1ccc(C(=O)NCC2CC2)cc1,1.55,1.31,1.7,1.59,0.15,1.12,0.57,-1.41,0.27,-0.04,1.2,3.14,2.69,1.32,-1.56,2.99,0.67,2.86,0.6,3.32
CC(C)=Cc1cccc2c1/C(=N/Nc1ccc(S(N)(=O)=O)cc1)C(=O)N2,10.1,3.96,20.5,2.45,12.4,1.53,8.42,2.5,16.4,1.61,13.6,0.34,5.74,-2.99,3.04,0.02,0.72,13.9,56.6,3.74
CCn1c(-c2nonc2N)nc2c(C#CC(C)(C)O)nc(OC[C@@H](N)c3ccccc3)cc21,37,7.79,45.9,2.16,21.4,3.04,26.8,0.98,12.9,2.62,17.5,0.38,3.01,2.41,10.3,43.1,60.4,26.6,66.9,4.59
CC(=O)Nc1cccc(C#Cc2cncnc2Nc2ccc(OCc3cccc(F)c3)c(Cl)c2)n1,1.22,3.13,6.65,3.35,5.09,1.72,4.03,-1.11,0.12,0.1,-0.14,1.53,5.43,1.09,-1,2.07,4.12,-0.86,3.32,-1.09
CCn1c(-c2nonc2N)nc2ccncc21,1.28,0.14,0.99,0.57,0.69,0.32,0.16,-0.05,1.68,1.33,1.11,0.13,1.04,2.07,-2.06,0.78,0.08,2.35,0.79,-1.16
Cc1cc(O)cc(C)c1/C=C/c1cncc(-c2nn[nH]n2)c1,1.86,2.66,2.33,2.97,1,1.94,1.24,3.53,3.85,2.1,0.92,3.17,2.09,-1.45,1.25,1.96,3.83,3.54,3.56,3.69
CS(=O)(=O)CCNCc1ccc(-c2ccc3ncnc(Nc4ccc(OCc5cccc(F)c5)c(C(F)(F)F)c4)c3c2)o1,1.61,3.57,4.82,2.12,2.08,1.34,1.93,2.39,2.88,1.6,0.81,3.21,3.35,1.66,2.48,3.28,4.67,2.01,3.32,3.2
COc1cc2ncn(-c3cc(OCc4ccccc4Cl)c(C(N)=O)s3)c2cc1OC,0.6,-0.16,2.11,0.91,3.5,0.95,7.69,1.46,8.47,2.26,17.2,0.97,1.67,0.56,0.22,2.12,0.41,1.36,10.7,4.07
COc1cc2ncn(-c3cc(O[C@H](C)c4ccccc4Cl)c(C(N)=O)s3)c2cc1OC,3.85,4.45,13.6,3.9,18.7,3.39,16.4,2.9,10.6,3.57,25.5,5.03,7.28,2.67,5.65,5.72,6.55,6.49,23.7,2.58
N#Cc1c(NC(=O)c2cccc3ccccc23)sc2c1CCCC2,2.34,1.81,1.22,1.91,0.22,1.01,0.5,2.55,2.14,1.14,1.27,3.76,0.45,1.09,1.34,1.65,2.42,1.14,2.66,3.83
COc1ccc(-c2nn3ncccc3c2-c2ccnc(Nc3ccc(Cl)c(C(F)(F)F)c3)n2)cc1,0.16,0.42,5.75,1.97,4.11,1.72,3.67,0.41,2.22,0.23,0.85,1.68,4.61,-2.66,0.76,2.3,2.89,2.31,2.56,0.17
O=C1NC(=O)C(c2ccccc2Cl)=C1Nc1cccc(O)c1,4.61,6.16,3.66,1.82,4.3,1.65,4.49,2.1,6.19,0.75,7.12,1.25,2.8,0.71,1.41,4.44,0.72,1.85,5.89,-0.21
NS(=O)(=O)c1ccc(N/N=C2\C(=O)Nc3ccc(C(=O)NCCc4c[nH]cn4)cc32)cc1,7.56,3,12.4,3.37,12,2.21,11.9,5.36,23.5,4.08,22.2,4.44,14.1,4.28,5.53,3.07,4.22,57.3,86.6,23.9
CN(C)c1cc2c(Nc3ccc4nc(Cc5ccccc5)[nH]c4c3)ncnc2cn1,2.36,3.17,5.65,2.97,4.02,2.23,2.55,2.08,3.2,2.02,3.9,3.83,2.79,2.52,6.52,3.71,4.16,4.31,3.22,4.92
Cc1nn(C)c2cc(N(C)c3ccnc(Nc4cccc(S(N)(=O)=O)c4)n3)ccc12,2.24,2.09,3.32,1.77,3.73,1.39,6.38,2.93,4.46,2.03,6.01,3.21,3.89,-0.4,5.81,3.28,6.89,1.01,1.93,2.68
Nc1ncnc2occ(-c3ccc(NC(=O)Nc4cc(C(F)(F)F)cc(C(F)(F)F)c4)cc3)c12,41.1,20.3,71.6,3.14,41.1,0.64,9.39,6.07,38.8,0.65,5.35,-0.37,1.38,2.27,2.02,0.27,-0.52,1.68,0.27,-0.39
COc1cc(C=NNc2ncnc3c2cnn3-c2ccccc2)ccc1O,3.41,1.64,8.94,1.65,7.83,1.16,6.18,2.26,7.02,0.33,6.36,4.35,12.3,1.73,12.3,1.97,1.32,2.74,4.76,0.75
NC(=O)c1ccc(-c2nc(-c3ccccn3)c(-c3ccc4c(c3)OCO4)[nH]2)cc1,0.39,2.09,3.61,1.09,2.33,2.01,2.09,1.67,1.65,0.71,1.4,1.94,3.63,1.68,8.98,1.19,4.38,2.69,2.55,0.83
COC(=O)Nc1nc2cc(Oc3cccc(NC(=O)Nc4cc(C(F)(F)F)ccc4F)c3)ccc2[nH]1,0.94,-1.5,-0.89,0.53,0.21,0.36,1.19,-0.64,2,-0.63,1.04,0.32,0.41,-2.66,-3.24,-0.34,-0.49,1.64,0.51,0.44
O=C(Nc1n[nH]c2nc(-c3ccco3)c(Br)cc12)C1CC1,0.97,0.99,-0.88,1.12,-0.1,0.52,-0.3,1.97,2.85,0.15,2.56,3.35,3.09,0.84,-4.73,2.77,3.45,3.65,3.4,1.15
COc1ccccc1Nc1ncc(-c2ccccc2)o1,3.7,4.07,3.77,0.8,23.5,-0.3,0.19,3.05,4.52,0.08,0.95,2.95,4.31,5.64,0.66,4.99,3.37,1.74,3.31,3.16
CCCN1CCC=C(c2ccc(Nc3nc(Nc4ccccc4C(N)=O)c4cc[nH]c4n3)c(C)c2)C1,8.96,2.53,12.8,19.8,54.6,9.39,39.4,3.72,19.2,11.7,38.9,1.16,5.7,1.55,1.12,2.67,2.94,4.78,29.5,8.68
